Drawing on PubChem BioAssay (NCI), this text covers growth for ten molecules.

For this assay, the system named is HL-60(TB) leukemia. Put plainly: NCI-60 one-dose screen, 48 h (100 = growth as untreated, 0 = no growth, -100 = all killed). The conditions noted are these: 10 µM unless noted.

Structures are written as SMILES. This is part of a sample that, as a whole, favours compounds with a hit. Of some 83,000 tested, about 20% had one in any assay.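 Compound tested at a single concentration for 48 hours in 96-well plates; a percent growth value below 10 was scored as active.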 A number with no mark means an inactive call. The source made the active and inactive calls.

For the molecule `O=C(Nc1ccc(-n2cc(-c3ccncc3)c(-c3ccc(O)c(Cl)c3)n2)cc1)Nc1cc(C(F)(F)F)cc(C(F)(F)F)c1`, the growth is 43.6%.
With `Cn1ccnc1C(=O)/C=C/c1ccc(C(=O)Nc2ccc(F)cc2)cc1` the figure was -6.9% (active); with `Fc1ccc2[nH]c3c(NCCCN4CCOCC4)ncnc3c2c1`, 109%.
For `Cc1ccc(NC(=O)Nc2cccnc2)cc1NC(=O)Nc1cccnc1`, the growth is 71.1%.
As to `COc1c(NC[C@H]2OC(O)[C@H](O)[C@@H](O)[C@@H]2O)c(=O)c1=O` (stereo not given in full), the growth is 114%.
As for `CCOC(=O)C(=Cc1cccc(C#N)c1)C(=O)OCC`, the growth was 27.9%.
For the molecule `C#C[C@@]1(O)[C@@H](CO)O[C@@H](n2cnc3c(-c4ccccc4)ncnc32)[C@@H]1O`, the growth is 102%.
Consider `COc1cc2cc(OC(C)=O)c3cc4c(cc3c2c(OC)c1OC)OCO4`, for which the growth is 96.6%.
The result for `N#CSc1cc(S(N)(=O)=O)ccc1N` reads 81.2%.
Turning to `Cc1c(C(=O)Nc2nc(-c3ccccc3)cs2)nnn1-c1ccccc1Br`, the growth was 36.9% [50 µM].
